The text below walks through data of PubChem BioAssay AID504462 (Sanford-Burnham Center for Chemical Genomics, 2011).

In all, about 340,000 compounds went through this assay and about 1,700 (0.5%) were called active. The list comes from a sample in which actives are over-represented; it also holds similar structures and randomly drawn compounds. A number with no mark means an inactive call. No stated cut-off is given here; in the data, active means inhibition above about 40%; inactive means the rest.

This assay deals with Cysteine protease ATG4B (Homo sapiens) (UniProt Q9Y4P1). Description: blockers of ATG4B cysteine protease activity – biochemical, fluorescence, uHTS, primary screen (AID 504462). The following applies: ATG4B cleavage of LC3-PLA2, NBD-HPC fluorescence, 1 h; at 8.33 µM; stronger effect = higher value.
Cysteine protease ATG4B (Homo sapiens), sequence (Q9Y4P1 whole entry, looked up): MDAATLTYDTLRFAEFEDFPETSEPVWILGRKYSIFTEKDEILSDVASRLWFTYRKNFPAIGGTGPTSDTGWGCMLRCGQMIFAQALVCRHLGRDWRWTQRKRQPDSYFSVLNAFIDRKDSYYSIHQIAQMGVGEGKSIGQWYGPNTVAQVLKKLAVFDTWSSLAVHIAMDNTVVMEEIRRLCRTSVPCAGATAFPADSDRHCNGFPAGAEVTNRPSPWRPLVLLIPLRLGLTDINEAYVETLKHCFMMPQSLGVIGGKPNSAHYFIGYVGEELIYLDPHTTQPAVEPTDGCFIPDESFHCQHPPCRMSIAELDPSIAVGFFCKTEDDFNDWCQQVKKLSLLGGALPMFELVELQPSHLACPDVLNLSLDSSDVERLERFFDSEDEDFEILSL
As usually defined, the inhibition is the relative decrease from the control value, in per cent. Take `CCN(CC(=O)Nc1c(F)cccc1F)C(=O)c1ccc(-c2ccccc2)cc1`: the inhibition is 4.11%.

Take `C[C@@H]1ON(C)[C@H]2C[C@H]3c4cc(N5CCN(C)CC5)ccc4CCN3C(=O)[C@@H]12`: the inhibition was -6.52%.

For the compound `COc1ccccc1Oc1ccc(N/C=C2/CCCC2=O)cc1`, the inhibition is 1.94%.

For the compound `FC(F)(F)c1cccc(NC(=S)Nc2cccc(Cl)c2)c1`, the inhibition is 44.3% (active).

Take `O=C(Nc1cc(S(=O)(=O)Nc2ccc(Cl)cc2)ccc1O)c1ccc(F)cc1F`: the inhibition was 13.4%.

On to `Cc1ccc(-c2ccc(=O)n(Cc3ccc(F)cc3Cl)n2)cc1`, for which the inhibition is 17.9%.

Take `COc1cccc(NC(=O)C/C(C)=N/NC(=O)C2CCCCC2)c1`: the inhibition was 1.29%.

In the case of `Cc1ccc(CNC(=O)CSc2nnc3c(n2)[nH]c2ccc(F)cc23)cc1`, the inhibition is -1.66%.

As for `Cc1c(Cl)c([N+](=O)[O-])nn1CCCC(=O)Nc1cc(Cl)ccc1Cl`, the inhibition was 63.1% (active).

Regarding `CCc1ccc2c(c1)C1(NN=C(c3ccccc3)S1)C(=O)N2` (stereo not given), the inhibition is 12.8%.

Regarding `O=C(CSc1nc2ccccc2[nH]1)N/N=C/C=C\c1ccccc1[N+](=O)[O-]`, the inhibition is 7.51%.

In the case of `Cc1c(Cl)cccc1NC(=O)CC1SC(=NCC2CCCO2)NC1=O` (stereo not given), the inhibition was 1.67%.

Take `CCCN(CCC)CCCNC(=O)CNC(=O)c1nn(-c2ccc(OC)cc2)c(=O)c2ccccc12`: the inhibition was 7.71%.

Turning to `O=C(Nc1ccn(CCCNCc2ccc3[nH]ccc3c2)c(=O)n1)OCc1ccccc1`, the inhibition was -8.68%.

Take `CS(=O)(=O)N(Cc1ccccc1Cl)c1ccc(C(=O)NCc2cccnc2)cc1`: the inhibition was -9.46%.

Take `Cc1ccc(C)c(NC(=O)C(c2ccccc2)N2CCN(CC(=O)NC3CC3)CC2)c1` (stereo not given): the inhibition is 8.15%.

Turning to `Cc1ccc(/C=C/C(=O)O)cc1S(=O)(=O)N1CCC(Cc2ccccc2)CC1`, the inhibition is 3.43%.

Take `COC(=O)c1c(NC(=O)COC(=O)[C@@H](NS(=O)(=O)c2ccccc2)C(C)C)sc2c1CCC2`: the inhibition was 71% (active).

For the compound `O=C(O)CCn1cc(/C=C/C(=O)c2ccc(Cl)cc2)c(-c2cccc(Br)c2)n1`, the inhibition was 53.3% (active).

Take `Cc1ccc(S(=O)(=O)N(CC(=O)Nc2cccc([N+](=O)[O-])c2)Cc2ccc(Cl)cc2)cc1`: the inhibition is 75.6% (active).

For the compound `CCN1CCCC1CNC(=O)Cn1cnc2ccc(S(=O)(=O)N3CCC(C)CC3)cc2c1=O` (stereo not given), the inhibition was -2.67%.

Turning to `CCOC(=O)C(C)Sc1nc2ccccc2c(=O)n1CC1CCCCC1` (stereo not given), the inhibition is 41.4% (active).

Regarding `O=c1c2sccc2nc(SCc2cc(=O)n3ccccc3n2)n1-c1ccc(Br)cc1`, the inhibition was 47.5% (active).

Turning to `COc1cccc(-c2coc3cc4oc(=O)c(CC(=O)O)c(C)c4cc23)c1`, the inhibition is 2.29%.

For `Cc1ccc(C2=N/C(=C\c3ccc(OS(=O)(=O)c4ccc(C)cc4)cc3)C(=O)O2)cc1`, the inhibition is -3.55%.

As for `S=C(NCCc1ccccc1)NCC1CCCO1` (stereo not given), the inhibition is -7.53%.

As to `O=C(c1n[nH]c2c1CCC2)N1CCCC(Nc2cccc(F)c2)C1` (stereo not given), the inhibition is 5.08%.

As for `O=C1CSC(=S)N1c1ccc(Cl)c(Cl)c1`, the inhibition was 4.82%.

Take `CS(=O)(=O)C1=NN2C(=N)/C(=C\c3ccc(OCCOc4ccccc4)cc3)C(=O)N=C2S1`: the inhibition is -1.7%.

For the compound `COc1cccc(Cn2cc(/C=N/NC(=O)c3cc(O)cc(O)c3)c3ccccc32)c1`, the inhibition is 47.7% (active).

Turning to `CC(C)CNc1ncnc2c1cnn2Cc1ccc(Cl)cc1`, the inhibition is -1.96%.

With `N#Cc1c(NC(=O)C2CC(Cl)=CCC2C(=O)O)sc2c1CCCCC2` (stereo not given), the inhibition was -4.77%.

As to `CSc1nc(-c2ccco2)nn1C(=O)c1ccccc1Cl`, the inhibition was 0.74%.

On to `NC(=O)Cc1ccc2sc(-c3ccccc3)nc2c1`, for which the inhibition is 71.4% (active).

With `Cc1c(NC(=S)NCc2ccc(F)cc2)cccc1[N+](=O)[O-]`, the inhibition is 77.1% (active).

Consider `C#CCOCCOCCOCCNc1nc(N2CCN(C(=O)[C@H](CCCN=C(N)N)n3cc(C(N)[C@@H](C)CC)nn3)CC2)nc(N2CCN(C(=O)[C@H](CO)n3cc([C@@H](N)C(C)C)nn3)CC2)n1` (stereo not given in full), for which the inhibition was -2.36%.

For the compound `CCCCN(C(=O)CSCC(=O)Nc1ccc(OC)cc1)c1c(N)n(CCC)c(=O)[nH]c1=O`, the inhibition was -1.8%.

On to `O=C1Nc2cc(Cl)c(Cl)cc2N(O)N1c1ccccc1Cl`, for which the inhibition is 0.16%.

As for `CCCc1[nH]nc2c1C(c1ccc(Br)s1)C(C#N)=C(N)O2` (stereo not given), the inhibition is -2.42%.

As for `O=C(O)C(c1ccccc1)N1C(=O)/C(=C\c2ccc(-c3cccc(Cl)c3)o2)SC1=S` (stereo not given), the inhibition was 59.4% (active).

For the compound `COc1ccccc1CNC(=O)COC(=O)c1cccs1`, the inhibition is 0.37%.

Turning to `CC(C)(C)Cc1nnc(NC(=O)c2cc(-c3ccccc3)nc3ccccc23)s1`, the inhibition was 10.4%.

In the case of `Cc1cccc(N2O[C@H]3C=CC2CCCC3)n1`, the inhibition is -2.38%.

With `COc1ccc(/C=N/NC(=O)C2CC2)c(OC)c1OC`, the inhibition is -2.43%.

For the compound `C#CCOCCOCCOCCNc1nc(N2CCN(C(=O)Cn3cc(CCO)nn3)CC2)nc(N2CCN(C(=O)Cn3cc(CCCN=C(N)N)nn3)CC2)n1`, the inhibition is -2.83%.

For `C/C(=N\NC(=O)CSc1nc2ccccc2c(=O)n1-c1ccccc1C)c1cccs1`, the inhibition was 8.49%.

In the case of `Cc1ccc2[nH]c(=O)c(CC=C(Cl)Cl)c(C)c2c1`, the inhibition was -4.78%.

As for `Cc1cccc(OCCC(=O)OCc2csc(CC(=O)Nc3ccccc3C)n2)c1`, the inhibition is -6.31%.

Turning to `CC(=O)Nc1ccc(C(=O)Nc2nc(-c3cc(C)n(Cc4ccccc4)c3C)cs2)cc1`, the inhibition is 43.1% (active).

For `O=C(c1noc2c1CCCC2)N1CCc2ccccc2C1`, the inhibition is 0.28%.

Regarding `CCc1ccc2c(c1)C(c1ccc([N+](=O)[O-])cc1)=NNC(c1ccccc1)=N2`, the inhibition was 61% (active).

For `CCN=C1SC(CC(=O)Nc2ccc(C)cc2)C(=O)N1CC` (stereo not given), the inhibition is -0.27%.

With `CC(C)c1nc(SCC(=O)Nc2cccc(C(=O)O)c2)c2c3c(sc2n1)CCCC3`, the inhibition is 68.4% (active).

`Cc1c(Cl)cccc1NC(=O)Nc1ccc(C(=O)N2CCCC2)cc1`: the inhibition is 40.6% (active).

As to `COC(=O)CN(c1nc(C)c(Cl)c(OC)n1)S(=O)(=O)c1ccc(C)cc1`, the inhibition was 11.3%.

In the case of `CCCCCCCC1(C)NC(=O)N(CC(=O)Nc2cc(C)on2)C1=O` (stereo not given), the inhibition is -10.1%.

As for `Cc1cccc(NC(=S)NCCc2ccc(F)cc2)c1C`, the inhibition is 20.9%.

As for `Cc1cc(SCc2c(F)cccc2Cl)nc(=O)[nH]1`, the inhibition was -6.36%.

On to `COC(=O)c1c(NC(=O)C2CC(C)=C(C)CC2C(=O)O)sc2c1CCCCC2` (stereo not given), for which the inhibition was 70.5% (active).

For the compound `CC1CC(C)CN(C/C=C/c2ccccc2[N+](=O)[O-])C1` (stereo not given), the inhibition was 11.3%.

With `CC1CN(Cc2ccccc2)C(=S)NC1=O` (stereo not given), the inhibition was -11%.

Take `CC(C)CC(=O)NC(=S)Nc1ccc(F)cc1F`: the inhibition is 0.36%.

For the compound `CCC[C@@H]1C[C@@]1(CCC)[C@@H](NC(=O)c1ccccc1)c1ccc(C(=O)OC)cc1`, the inhibition was -5.7%.

On to `Cc1ncc(CC(=O)n2cc(C(=O)c3cc(Cl)ccc3O)cn2)s1`, for which the inhibition is 80% (active).

For the compound `CCN1CCN(C(=O)c2ccc(CN(c3ccc(C)c(C)c3)S(C)(=O)=O)cc2)CC1`, the inhibition is -3.29%.

As to `O=C(CN(C(=O)c1csnn1)c1ccc(Br)cc1)NC1CCCC1`, the inhibition was -4.03%.

For the compound `Cn1c2ccccc2c2c(C(=O)N3CCN(c4ccc(F)cc4)CC3)cn(C3CCCC3)c(=O)c21`, the inhibition was -29.5%.

With `CN1CCN(Cc2nc3cc(NC(=O)COc4ccc([N+](=O)[O-])cc4)ccc3n2C)CC1`, the inhibition was -4.73%.

Turning to `O=C(Nc1nnc(SCc2ccccc2Cl)s1)c1cccc([N+](=O)[O-])c1`, the inhibition is 71.7% (active).

Regarding `Cc1ccc(CNC(=O)c2cccnc2Cl)cc1`, the inhibition is -10.1%.

For the compound `CCCCCc1c(C)nc(N2CCN(Cc3ccc4c(c3)OCO4)CC2)[nH]c1=O`, the inhibition was -0.63%.

For the compound `CC(C)(C)OC(=O)NCCCCCC(=O)N/N=C/c1coc2ccccc2c1=O`, the inhibition was 14.7%.

Take `O=c1cc(C(F)(F)F)[nH]c(=O)n1C1CCCCC1`: the inhibition was -7.77%.

`Cn1c(SCc2c(F)cccc2Cl)nnc1-c1cnccn1`: the inhibition was -6.8%.

On to `O=C(NCc1cccc(CNC(=O)Nc2cccc(O)c2)c1)Nc1cccc(O)c1`, for which the inhibition was 27.4%.

Regarding `COc1cc2ccccc2cc1C(=O)Nc1ccccc1C`, the inhibition was -2.98%.

Turning to `Cc1c(Cl)cccc1NC(=O)NCCCN1CCCC1=O`, the inhibition is 2.74%.

Take `O=C(CCN1CCN(c2ccccc2)CC1)NNC(=S)Nc1ccccc1`: the inhibition was -1.44%.

With `COc1ccc(/C=N/n2nnnc2N)cc1OC`, the inhibition was 4.77%.

For `CCc1ccc(/C=C2\SC(N3CCOCC3)=NC2=O)cc1`, the inhibition is -5.05%.

Turning to `ClC1(Cl)CC1CSc1ncn[nH]1` (stereo not given), the inhibition was -3.17%.

On to `COc1ccc(CNC(=O)C2CCN(S(=O)(=O)c3ccc(SC)cc3)CC2)cc1`, for which the inhibition was -7.7%.

On to `CCn1c(SCC(=O)N/N=C/C=C/c2ccccc2[N+](=O)[O-])nnc1-c1ccccc1`, for which the inhibition is 1.16%.

For `O=C(COc1ccc(S(=O)(=O)NCc2ccccc2)cc1)N1CCOCC1`, the inhibition was 0.8%.

In the case of `O=C(/C=C/NNC(=O)c1cccc(Br)c1)c1ccccc1`, the inhibition was 8.45%.

Take `CCOC(=O)c1ccc(-n2c(CCC(=O)O)ccc2-c2ccccc2)cc1`: the inhibition is 9.28%.

Take `CC1Cc2ccccc2N1C1=CC(=O)CC(C)(C)C1` (stereo not given): the inhibition is -2.3%.

On to `Cc1c(NC(=O)CCCOc2ccccc2)cccc1[N+](=O)[O-]`, for which the inhibition was -6.83%.

As to `CCc1ccccc1NC(=S)Nc1cc(OC)c(NC(=O)C(C)C)cc1OC`, the inhibition was 3.4%.

For the compound `C=CCC1(CC=C)CCCN1C(=O)c1cc(COc2ccc(-n3cncn3)cc2)on1`, the inhibition is 7.84%.
